PfG6PD inh = PfG6PD enzyme inhibitors, primary screen, biochemical, fluorescence intensity, uHTS; AID 504690, 2011; glucose-6-phosphate dehydrogenase-6-phosphogluconolactonase (Plasmodium falciparum 3D7); actives 0.78% (n = 350,000); PfGluPho enzyme, NADPH resazurin-diaphorase fluorescence; inhibition, % at 20 µM;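 active means inhibition reaching at least a set limit at 20 µM in the primary screen, cut at about 59% in these data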;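 further: 0% = DMSO wells with substrate and 100% = DMSO wells lacking glucose-6-phosphate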
proKLK7 act = proKLK7 zymogen activators, primary screen, biochemical, fluorescence intensity; Kallikrein-7 (Homo sapiens), P49862; actives 0.9% (n = 370,000); purified proKLK7, EDANS-DABCYL substrate fluorescence; 100% is mature enzyme control, 0% vehicle; activation, % at 7 µM;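 active means activation above the mean of all tested compounds plus 3 SD, computed per campaign excluding outliers beyond control limits, cut at about 13% in these data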
Target sequence (P49862 whole entry, looked up): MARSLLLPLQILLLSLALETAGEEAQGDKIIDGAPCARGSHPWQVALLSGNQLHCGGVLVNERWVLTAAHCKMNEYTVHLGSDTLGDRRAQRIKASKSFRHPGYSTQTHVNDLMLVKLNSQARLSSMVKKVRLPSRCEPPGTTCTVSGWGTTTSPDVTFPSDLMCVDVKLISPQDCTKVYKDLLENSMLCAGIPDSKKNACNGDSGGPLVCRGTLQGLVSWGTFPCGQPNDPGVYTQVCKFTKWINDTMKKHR
FAS-TE inh = FAS thioesterase domain inhibitors, primary screen, biochemical, fluorescence intensity, uHTS; recombinant FAS-TE, OMFH fluorogenic substrate, fluorescence endpoint; inhibition, % at 15 µM; actives 0.67% (n = 360,000);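 active means compounds whose normalised, plate-corrected inhibition of enzyme fluorescence in the single-dose primary screen is 50% or more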;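 further: 0% = DMSO with enzyme and 100% = substrate without enzyme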
Neddyl block = inhibitors of cullin neddylation, primary screen, biochemical, TR-FRET, uHTS, NAE and Ubc12 | NEDD8-conjugating enzyme Ubc12 (Homo sapiens) + NEDD8-activating enzyme E1 regulatory … | calls only at 25 µM | actives 0.58% (n = 360,000) | AID 651699, 2012; in the data active means inhibition above about 36%
PfGluPho conf = PfG6PD inhibitors, hit retest, confirmation, biochemical, fluorescence intensity, single concentration; shares compounds with PfG6PD inh; recombinant PfGluPho, NADPH-diaphorase-resazurin fluorescence; inhibition, % at 20 µM; actives 34% (n = 2,400); AID 504753, 2011;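 active means inhibition of at least 50% at 20 µM in any single replicate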;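 further: 0% = DMSO with substrate and 100% = DMSO lacking glucose-6-phosphate substrate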
Diaph ctr 10uM = diaphorase inhibitors and chemical oxidizers, confirmation, counter-screen for P. falciparum G6PD inhibitor project, biochemical, fluorescence intensity, 10 µM NADPH | AID 504862, 2011 | inhibition, % at 20 µM | diaphorase-coupled resazurin reduction, NADPH 10 uM | shares compounds with PfG6PD inh | actives 39% (n = 820);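 active means average inhibition reaching 50% or more with the compound at 20 µM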;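 further: resorufin red fluorescence formed as diaphorase reduces resazurin using NADPH; 0% = DMSO with enzyme and 100% = DMSO without enzyme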
Diaph ctr 30uM = diaphorase inhibitors and chemical oxidizers, confirmation, counter-screen for P. falciparum G6PD inhibitor project, biochemical, fluorescence intensity, 30 µM NADPH; shares compounds with PfG6PD inh; Diaphorase/resazurin coupled assay, resorufin fluorescence; inhibition, % at 20 µM; actives 29% (n = 820); AID 504863, 2011;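 active means inhibition averaging 50% or more, tested at 20 µM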;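 further: 0% = DMSO with enzyme and 100% = DMSO wells lacking diaphorase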
* = called active by the depositor; i = inactive; x = not tested or not shown. An excerpt weighted towards active compounds, which were near 2.7% of everything screened.

SMILES	PfG6PD inh	proKLK7 act	FAS-TE inh	Neddyl block	PfGluPho conf	others
Cc1cc(C(=O)CSc2nnc(-c3ccco3)o2)c(C)n1-c1ccc2c(c1)OCCO2	75.1*	-0.3	16.3	i	36.0
CC(=O)NC(CCS(C)(=O)=O)C(=O)Nc1cc(Cl)ccc1Cl (stereo not given)	-11.9	-0.5	-3.2	i	x
O=C(c1cc(C2CC2)on1)N(C1CCCCC1)C1CCOCC1	x	0.6	x	x	x
O=S1(=O)c2ccc(N3CCCC3)cc2Oc2ccccc2CN1Cc1cn(Cc2ccccc2C(F)(F)F)nn1	x	-0.4	x	x	x
Cc1ccc(NC(=S)NC(=O)c2cncc(Br)c2)c(C)c1	-5.8	-0.1	4.2	i	x
O=C(c1ccccc1)c1ccc(C(=O)N2CCN(c3ccc(O)cc3)CC2)cc1	61.0*	-0.3	0.6	i	7.2
Oc1ccc(C23CC4CC(CC(C4)C2)C3)cc1O	82.6*	-0.2	5.3	i	70.9*	Diaph ctr 10uM=-8.3;Diaph ctr 30uM=-2.1
Oc1cc2c(cc1O)C1c3ccc(O)c(O)c3OCC1(O)C2 (stereo not given)	113.1*	11.7	-3.4	i	105.9*	Diaph ctr 10uM=74.1*;Diaph ctr 30uM=46.9
CC(=O)CC[C@H]1CC[C@]2(CCCN(S(=O)(=O)c3ccccc3)C2)O1	x	-0.1	x	x	x
CC[n+]1c(/C=C2\C=C(C)CC(C)(C)C2)sc2ccccc21	61.4*	0.0	-14.5	i	3.0
O=C(CSc1nc2ncc(Cl)cc2[nH]1)NCC(=O)Nc1ccc(F)c(F)c1F	79.0*	0.2	-6.1	i	31.1
O=C(N/N=C/c1cccc([N+](=O)[O-])c1)C(=O)N1CCCCCC1	80.1*	-0.3	5.4	i	57.6*	Diaph ctr 10uM=60.1*;Diaph ctr 30uM=47.3
COC(=O)[C@]12C=CCN1[C@H](c1ccccc1)c1c(c3ccccc3n1S(=O)(=O)c1ccc(C)cc1)C2	x	-0.5	x	x	x
O=C(CSc1nnc(COc2ccc(Cl)cc2)n1Cc1ccco1)Nc1ccc2c(c1)OCO2	x	0.3	x	x	x
C=CCCC1(CCC)C(=O)/C(=C(\O)c2ccccc2)C(=O)C(CCC)=C1OC (stereo not given)	x	0.1	x	x	x
COc1ccccc1CCn1cnc(-c2cccc(F)c2)c1CC(C)C	x	0.2	x	x	x
Cc1c(O)ccc2c(=O)c(Oc3ccccc3)coc12	-9.7	-1.7	-3.5	i	x
COC(=O)c1cc2c(c3c4cc(C)ccc4n(S(=O)(=O)c4ccc(C)cc4)c13)C(=O)N(Cc1ccc(N(C)C)cc1)C2	x	-0.8	x	x	x
Fc1ccc(-[n+]2nc(Nc3ccccc3)sc2-c2c3ccccc3cc3ccccc23)cc1	132.0*	1.1	-123.5	i	81.9*	Diaph ctr 10uM=78.3*;Diaph ctr 30uM=59.7*
CCOc1ccc(Nc2nc3cc(S(=O)(=O)N(CC)CC)ccc3o2)cc1	62.5*	x	21.3	i	17.5
COc1cccc(-c2nnc3sc(-c4ccc(Br)o4)nn23)c1	x	-3.5	x	x	x
CCn1c(COc2ccc(Cl)cc2)nnc1SCC(=O)Nc1ccc(Oc2ccccc2)cc1	x	0.1	x	x	x
Cc1cc2cc(CN(Cc3ccc4c(c3)OCO4)C(=O)c3ccco3)c(=O)[nH]c2cc1C	81.6*	x	5.4	i	38.2
COc1ccc(C(=O)c2coc3c2C(=O)C(=O)c2ccccc2-3)cc1	111.2*	0.7	25.2	i	104.3*	Diaph ctr 10uM=97.2*;Diaph ctr 30uM=91.6*
O=Nc1c(O)ccc2cc(S(=O)(=O)O)ccc12	101.8*	x	-8.0	x	89.8*	Diaph ctr 10uM=75.8*;Diaph ctr 30uM=73.4*
SMILES	PfG6PD inh	proKLK7 act	FAS-TE inh	Neddyl block	PfGluPho conf	others
Cn1c2ccccc2c(=O)c2c(=O)n(CCCc3ccccc3)cnc21	x	-0.1	x	x	x
Cc1cc2nc(/C(C#N)=C\c3ccc(-c4ccccc4C(=O)O)o3)[nH]c2cc1C	59.6*	-0.6	-19.7	i	46.1
Cc1c2ccncc2cc2c1[nH]c1ccccc12	71.9*	3.2	-28.6	x	17.7
CCOc1ccccc1NC(=O)CCCc1nc2ccccc2c(=O)[nH]1	67.1*	0.6	-3.4	i	53.0*	Diaph ctr 10uM=38.6;Diaph ctr 30uM=36.1
Cc1cc(C(=O)CSc2nnc(-c3cccs3)o2)c(C)n1-c1ccccc1	78.8*	-0.2	21.9	i	43.0
O=C(Sc1n[nH]c(=O)[nH]c1=O)c1ccccc1	110.8*	-0.2	-2.8	i	92.6*	Diaph ctr 10uM=-7.9;Diaph ctr 30uM=-8.8
CC(C)S(=O)(=O)c1csc(NC(=O)Nc2cc(Cl)ccc2Cl)c1Cl	86.2*	0.1	30.9	i	4.4
Cn1cc(C(CO)Cc2ccccc2)c2ccccc21 (stereo not given)	87.5*	0.3	1.8	i	39.6
CN=c1sc2c(n1C)C(=O)c1ccccc1C2=O	72.2*	-0.3	-0.9	i	17.7
CC(C)n1c(=S)[nH]c2c1c(=O)[nH]c(=O)n2C	67.4*	0.1	-6.8	i	33.0
COC(=O)[C@]12C[C@H](CC(=O)N3CCSCC3)C(=O)N(Cc3ccco3)C1=C[C@H](C(C)(C)C)O[C@@H]2C	x	-0.4	x	x	x
COc1ccc(NC(=S)N(CCC(C)C)C2CCN(C(C)C)CC2)cc1Cl	69.2*	0.5	17.9	i	82.8*	Diaph ctr 10uM=-12.8;Diaph ctr 30uM=-14.0
CCC(NC(=O)c1ccc2c(c1)c(C)c(C)n2Cc1ccc(Cl)cc1)c1ccccc1 (stereo not given)	x	-2.5	x	x	x
COc1ccc(C#CCN(C)/C(N)=N/C(=O)OCc2ccccc2)cc1	x	0.3	x	x	x
COc1ccc(C2C(C(=O)Nc3ccc(Cl)c(Cl)c3)CCC(=O)N2c2ccc(OC)cc2)cc1 (stereo not given)	x	0.3	x	x	x
O=C(C1CC1)C1(C(=O)N2CCOCC2)CC(c2ccccn2)=NO1 (stereo not given)	x	-0.2	x	x	x
Oc1ccc(N2CCN(Cc3c(-c4ccccc4)nc4ccccn34)CC2)cc1	59.2*	0.4	-1.3	i	-1.0
NC(=S)N/N=C/c1c[nH]c2ccc(OCc3ccccc3)cc12	59.9*	x	-3.2	i	26.7
C=C(CN(C)C)C(=O)c1ccc(C)cc1C	67.7*	0.8	-5.6	i	45.0
CCN(CC(=O)Nc1ccccc1C(F)(F)F)C(=O)c1ccc2[nH]c3c(c2c1)CC(C)CC3 (stereo not given)	89.8*	1.3	22.5	i	36.9

Screening data from PubChem BioAssay.
